What follows are compounds tested against AMP-activated protein kinase, AMPK (Homo sapiens) (UniProt P54646+O43741+P54619+Q9UGJ0+Q9Y478+Q13131+Q9UGI9) (assay: AMP-dependent Kinase enzyme assay. An in vitro enzyme assay that detects ADP turnover that is directly proportional to AMPK activity. This uses naive AMPK that is activated during the assay with MK-8722). Conditions: 30 µM.
Type: functional
Design: scale not given: direction of the effect not stated beside the values
Work on Cc1c(C(=O)N(C)C)cccc1N(C)S(C)(=O)=O yielded a Percent Effect of 11.2%.
CC1(NC(=O)CNC(=O)C(C)(C)C)CCc2ccccc2C1 (stereo unspecified) showed a Percent Effect of 7.71%.
In the case of Cc1cc(C)n(C2CN(c3nc(-c4ccncc4)nc4c3CCC4)C2)n1, the Percent Effect is reported as 2.99%.
Cn1cnnc1C1CCN(c2nc3ccccc3o2)CC1 was tested, and the Percent Effect was 1.68%.
In the case of O=C(NC1CCN(C2CC2)C1)c1cn(-c2ccc(F)cc2)nn1 (stereo unspecified), the Percent Effect is reported as -3.53%.
CN(Cc1ccc(C#N)cc1)CC1CCS(=O)(=O)C1 (stereo unspecified) gave a Percent Effect of 7.17%.
With Cc1ccc(-n2ncc3c2CCCC3N)cc1C (stereo unspecified) the Percent Effect was 16.9%.
With O=C(c1cncc(NCC2COc3ccccc3C2)n1)N1CCCCC1 (stereo unspecified) the Percent Effect was 16.5%.
In the case of CNC(=O)Cc1ccc(NC(=O)NCc2nc(C)sc2C)cc1, the Percent Effect is reported as 0.571%.
O=C(NCC(=O)N1CCCCC1)c1sccc1C1CC1 gave a Percent Effect of -1.89%.
CC(C)(C)OC(=O)N[C@H]1CCN(c2cncc(Br)c2)C1 gave a Percent Effect of 6.52%.
O=C1CSCN1Cc1nc(-c2ccc(N3CCCCC3)cc2)no1 gave a Percent Effect of 2.39%.
With O=C(CNc1ccc(OCC2CCOCC2)cc1)NCc1ccco1 the Percent Effect was 0.773%.
With CCOc1ccc(C(=O)NC2CC2)cc1C the Percent Effect was 4.59%.
In the case of COc1cc2c(cc1CNCc1ccnc(-n3cccn3)c1)OC(C)C2 (stereo unspecified), the Percent Effect is reported as -1.78%.
Cc1nc(COC(=O)c2cccc3c2OCCO3)cs1 was tested, and the Percent Effect was 3.39%.
With COC(CNC(=O)c1ccc[nH]1)c1cccc(Cl)c1 (stereo unspecified) the Percent Effect was 1.53%.
Compound Cc1c(NC(=O)NCCO)cccc1OC1CCCC1 has a Percent Effect of -2.68%.
In the case of Cc1ccc2[nH]c(CNC(=O)C3CC4(CCNCC4)CN3C)nc2c1C (stereo unspecified), the Percent Effect is reported as -16.1%.
COc1ccccc1OCCN(C)Cc1c(C2CC2)[nH]c2ncccc12 gave a Percent Effect of 11.7%.
With CCCN(CCc1ccccn1)C(=O)CCc1cnn(C)c1 the Percent Effect was 4.13%.

— ChEMBL document CHEMBL3988442, “University of Dundee, Small-Polar-MMV Screening Library” (2021)
